Assay [1] can be described thus: viability loss in pontine glioma line – cell-based, SU-DIPG-XVII, MIPE5.0, CellTiter-Glo, qHTS, dose response (AID 1347060; cut-off not given, nearly all actives have AC50 up to about 26 µM;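 on AC50: cells exposed to compound for 48 hours before viability readout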). Particulars: CellTiter-Glo ATP luminescence. (In general: Cellular ATP, detected with luciferase, serves as a proxy for viable cell number.)
Assay [2] can be described thus: viability loss in pontine glioma line – cell-based, JHH-DIPG-1, MIPE4.0, CellTiter-Glo, qHTS, dose response (AID 1347062; cut-off not given, nearly all actives have AC50 up to about 27 µM;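 on AC50: cells exposed to compound for two days before readout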). Particulars: JHH-DIPG-1 viability, CellTiter-Glo ATP luminescence.
A short description of assay [3]: viability loss in pontine glioma line – cell-based, SU-DIPG-XIII, MIPE5.0, CellTiter-Glo, qHTS, dose response (AID 1347064; cut-off not given, nearly all actives have AC50 up to about 23 µM;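 on AC50: cells exposed to compound for 48 hours before the viability read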). Particulars: CellTiter-Glo ATP luminescence.
Assay [4] is described as follows: growth inhibition of DIPG cells – cell-based, MIPE4.0 library, CellTiter-Glo luminescence, qHTS (AID 1347066; cut-off not given, nearly all actives have AC50 up to about 30 µM;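 further: cells exposed to compound for 48 hours before readout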). Particulars: SU-DIPG-VI viability, CellTiter-Glo ATP luminescence.
Assay [5] can be described thus: JHH-DIPG-1 glioma cell viability, MIPE5.0 library, CellTiter-Glo luminescence, qHTS (AID 1347067; cut-off not given, nearly all actives have AC50 up to about 26 µM;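 further: cells exposed to compound for 48 hours before readout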). Particulars: JHH-DIPG-1 glioma viability, CellTiter-Glo ATP luminescence.
Assay [6] can be described thus: growth inhibition of DIPG cells – cell-based, MIPE5.0 library, qHTS (AID 1347068; cut-off not given, nearly all actives have IC50 up to about 30 µM;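 on IC50: cells exposed to compound for 48 hours before viability readout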). Particulars: SU-DIPG-XXV viability. Background: qHTS replaces the single test concentration by a dilution series.
A short description of assay [7]: viability loss with induced miR-34 in A549 – imaging, A549 dox-inducible miR-34, nuclei and caspase counts, primary screen (AID 1347080;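 active means compounds whose cell count with miR-34 switched on is under 0.7 times the count with it off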). Particulars: A549 miR-34 inducible, Hoechst nuclei count, 48 h.
The nature of assay [8]: MELAS cybrid and Rieske KO viability enhancers – cell-based, MELAS cybrids, Rieske KO mouse fibroblasts, CellTiter-Glo, primary screen (AID 1508586;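 active means mean z-score across replicates of 1.96 or higher in either the MELAS or the Rieske mutant cell line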;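 further: z relative to plate mean and SD of compound and empty wells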). Particulars: low glucose.
A short description of assay [9]: viability loss in pontine glioma line – cell-based, SU-DIPG-XXV, MIPE5.0, CellTiter-Glo, qHTS, dose response (AID 1347065; cut-off not given, nearly all actives have AC50 up to about 26 µM;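 further: cells exposed to compound for 48 hours before ATP readout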). Particulars: CellTiter-Glo ATP luminescence.
The nature of assay [10]: compounds altering HSF1 focus formation in cells – imaging, Selleck Cancer Library (AID 1347162; in the data active means plate-normalised HSF1 focus index below about 0.46). Particulars: human cells, HSF1 nuclear foci imaging, at 10 µM; SSMD: measured here: HSF1 foci SSMD mean; cell count: measured here: cell number; plate-normalised HSF1 focus index: stronger effect = lower value.
Assay [11] is described as follows: drug combination growth inhibition, ovarian cancer – cell-based, oncology-focused library, rucaparib conditional, profiling panel (AID 1508598). Particulars: patient-derived ovarian cancer cells, CellTiter-Glo viability, 144 h, stronger effect = lower value.
The mark [12] stands for this setting: stronger effect = lower value, cell number ratio, induced over uninduced.
Where [13] appears, read: measured here: relative caspase fold change +Dox/-Dox.
Where [14] appears, read: measured here: total cells with miR-34 induction, stronger effect = lower value.
The mark [15] stands for this setting: measured here: total cells without miR-34 induction.
The mark [16] stands for this setting: MELAS cybrid survival, CellTiter-Glo 48 h, stronger effect = higher value.
The mark [17] stands for this setting: Rieske KO mouse fibroblast survival, CellTiter-Glo 72 h.

The values that follow come from PubChem BioAssay.

Inconclusive results are not listed. Activity calls are given as the source filed them.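 How the source made its calls, unless noted: active means normalized viability below 100% at a tested concentration; inactive means the rest.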

In the case of `O=c1ncn2nc(Sc3ccc(F)cc3F)ccc2c1-c1c(Cl)cccc1Cl`, the result in [1], in assay [2], in [3], in assay [4], in assay [5] and in assay [6] was inactive. Moreover, the figures for the fold change in [7] (setting [12]) and in [7] (setting [13]) were 0.89 (inactive) and 1.87, respectively. Further, the results for the cell count in [7] (setting [14]) and in assay [7] (setting [15]) were 6460 and 7250, respectively. The figures for the z-score in assay [8] (setting [16]) and in assay [8] (setting [17]) were -0.528 (inactive) and 1.18, respectively.

`COCCOc1ccc2c(c1)ncn2-c1ccc2cccc(N3CCC(N)CC3)c2n1`: the AC50 in [1] was 11.8 µM (active); in [2], 9.35 µM (active); in assay [3] it was 9.34 µM (active); in assay [9], 11.8 µM (active). For the same molecule, the IC50 in assay [6] was 18.6 µM (active). For the same molecule, the fold change is 1.1 (inactive) in [7] (setting [12]) and 0.953 in assay [7] (setting [13]). Further, the cell count in [7] (setting [14]) was determined as 1460; in assay [7] (setting [15]) it was 1320. Moreover, the figures for the z-score in assay [8] (setting [16]) and in assay [8] (setting [17]) were 0.564 (inactive) and -2.41, respectively.

In the case of `Cc1cnc(Nc2ccc(OCCN3CCCC3)cc2)nc1Nc1cccc(S(=O)(=O)NC(C)(C)C)c1`, the AC50 in assay [1] is 1.05 µM (active); in assay [3], 5.9 µM (active); in [9] it was 3.72 µM (active); in assay [5], 5.25 µM (active). Besides, the molecule was called inactive in assay [2] and in assay [4]. For the same molecule, in [6], the IC50 was 7.42 µM (active). Besides, the fold change in assay [7] (setting [12]) is 1.01 (inactive); in assay [7] (setting [13]), 1.95. The cell count in [7] (setting [14]) was 2480; in [7] (setting [15]) it was 2450; in assay [10], 6980. The molecule further came in with an SSMD in assay [10] of 1.73. In [10], the plate-normalised HSF1 focus index was 1.11 (inactive). The z-score in assay [8] (setting [16]) is 1.98 (active); in [8] (setting [17]), -3.31. For the same molecule, the viability is 104% (inactive) in [11] (at 0.000305 µM, OCI-C5x cells, with rucaparib 10 µM, 100% = cells with rucaparib alone); 124% (inactive) in [11] (at 0.000305 µM, OCI-C5x cells, without rucaparib); 98.4% (active) in assay [11] (at 0.000305 µM, OCI-P5x cells, with rucaparib 20 µM, 100% = cells with rucaparib alone); 110% (inactive) in [11] (at 0.000305 µM, OCI-P5x cells, without rucaparib); 113% (inactive) in assay [11] (at 0.00122 µM, OCI-C5x cells, with rucaparib 10 µM, 100% = cells with rucaparib alone); 121% (inactive) in assay [11] (at 0.00122 µM, OCI-C5x cells, without rucaparib). The viability in assay [11] (at 0.00122 µM, OCI-P5x cells, with rucaparib 20 µM, 100% = cells with rucaparib alone) is 99.3% (active); in assay [11] (at 0.00122 µM, OCI-P5x cells, without rucaparib) it was 109% (inactive); in assay [11] (at 0.00488 µM, OCI-C5x cells, with rucaparib 10 µM, 100% = cells with rucaparib alone) it was 112% (inactive); in assay [11] (at 0.00488 µM, OCI-C5x cells, without rucaparib), 125% (inactive); in assay [11] (at 0.00488 µM, OCI-P5x cells, with rucaparib 20 µM, 100% = cells with rucaparib alone), 102% (inactive); in [11] (at 0.00488 µM, OCI-P5x cells, without rucaparib), 109% (inactive). The viability in assay [11] (at 0.0195 µM, OCI-C5x cells, with rucaparib 10 µM, 100% = cells with rucaparib alone) was 107% (inactive); in assay [11] (at 0.0195 µM, OCI-C5x cells, without rucaparib), 121% (inactive); in [11] (at 0.0195 µM, OCI-P5x cells, with rucaparib 20 µM, 100% = cells with rucaparib alone) it was 95.4% (active); in assay [11] (at 0.0195 µM, OCI-P5x cells, without rucaparib), 112% (inactive); in [11] (at 0.0781 µM, OCI-C5x cells, with rucaparib 10 µM, 100% = cells with rucaparib alone), 106% (inactive); in [11] (at 0.0781 µM, OCI-C5x cells, without rucaparib) it was 122% (inactive). For the same molecule, the viability was 99.2% (active) in assay [11] (at 0.0781 µM, OCI-P5x cells, with rucaparib 20 µM, 100% = cells with rucaparib alone); 105% (inactive) in assay [11] (at 0.0781 µM, OCI-P5x cells, without rucaparib); 105% (inactive) in assay [11] (at 0.313 µM, OCI-C5x cells, with rucaparib 10 µM, 100% = cells with rucaparib alone); 113% (inactive) in [11] (at 0.313 µM, OCI-C5x cells, without rucaparib); 81.7% (active) in [11] (at 0.313 µM, OCI-P5x cells, with rucaparib 20 µM, 100% = cells with rucaparib alone); 96.3% (active) in assay [11] (at 0.313 µM, OCI-P5x cells, without rucaparib). The viability in assay [11] (at 1.25 µM, OCI-C5x cells, with rucaparib 10 µM, 100% = cells with rucaparib alone) was 93.7% (active); in assay [11] (at 1.25 µM, OCI-C5x cells, without rucaparib), 84.4% (active); in assay [11] (at 1.25 µM, OCI-P5x cells, with rucaparib 20 µM, 100% = cells with rucaparib alone), 78% (active); in [11] (at 1.25 µM, OCI-P5x cells, without rucaparib) it was 88.7% (active); in assay [11] (at 5 µM, OCI-C5x cells, with rucaparib 10 µM, 100% = cells with rucaparib alone), 2.62% (active); in [11] (at 5 µM, OCI-C5x cells, without rucaparib) it was 55.3% (active). Besides, the viability was 1.43% (active) in assay [11] (at 5 µM, OCI-P5x cells, with rucaparib 20 µM, 100% = cells with rucaparib alone) and 2% (active) in assay [11] (at 5 µM, OCI-P5x cells, without rucaparib).

Regarding `COc1cc(N2CCC(N3CCN(C)CC3)CC2)ccc1Nc1ncnc(Nc2ccccc2S(=O)(=O)C(C)C)n1`, the AC50 in assay [1] is 6.61 µM (active); in assay [2] it was 14.8 µM (active); in [3], 5.25 µM (active); in [9], 3.72 µM (active); in assay [5] it was 16.6 µM (active). Further, in assay [6], the molecule was called inactive.

As usually defined, the AC50 is the concentration at which the activity in the assay is half-maximal. By IC50 is commonly meant the concentration at which inhibition is half-maximal. The viability is a read-out of living cells in per cent, often relative to untreated cells.
